Compound activity (PubChem BioAssay)
Hits are enriched below; roughly 2.8% of the tested compounds scored in any of these assays.
SKKanGAS inh: inhibitors of SKKanGAS S. pyogenes growth in kanamycin (SK-promoter or general growth effect). BacTiter-Glo, 6 h. 1.3% of 300,000 active. inhibition, % at 7.5 µM;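 active = mean replicate score, as percent of positive control median, at least 50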;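 note: strain carries kanamycin resistance gene driven by streptokinase promoter and grows in 40 µg/ml kanamycin; loss of luminescence reflects streptokinase promoter inhibition or plain growth inhibition; 0% = median of DMSO wells and 100% = positive control at its reference dose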
IDE cell activ: activators of human insulin-degrading enzyme in cells. 0.073% of 340,000 active. P14735. HEK cells, FAbeta-B cleavage, fluorescence polarization; 0% vehicle, 100% cell-free pure enzyme wells. activation, % at 5.96 µM;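 active = activation above the mean of all tested compounds plus 3 SD, set per screening campaign, cut at about 17% in these data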
PP1 inh: blocks human PP1-alpha phosphatase, a PP5 counter-screen. P62136. purified PP1alpha, OMFP fluorescence. inhibition, % at 6.7 µM. 0.9% of 320,000 active;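 active = inhibition above the mean inhibition of all tested compounds plus 3 SD, computed separately for each screening campaign, cut at about 15% in these data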
PP5 inh: PP5 (human) phosphatase inhibition; P53041; purified PP5c, OMFP substrate fluorescence; inhibition, % at 6.7 µM; 0.18% of 320,000 active;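 active = inhibition above the campaign's mean inhibition across all tested compounds plus 3 SD, cut at about 9.5% in these data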;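 note: 0% = DMSO only and 100% = 100 µM cantharidin control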
Target sequence (P53041 whole entry, looked up): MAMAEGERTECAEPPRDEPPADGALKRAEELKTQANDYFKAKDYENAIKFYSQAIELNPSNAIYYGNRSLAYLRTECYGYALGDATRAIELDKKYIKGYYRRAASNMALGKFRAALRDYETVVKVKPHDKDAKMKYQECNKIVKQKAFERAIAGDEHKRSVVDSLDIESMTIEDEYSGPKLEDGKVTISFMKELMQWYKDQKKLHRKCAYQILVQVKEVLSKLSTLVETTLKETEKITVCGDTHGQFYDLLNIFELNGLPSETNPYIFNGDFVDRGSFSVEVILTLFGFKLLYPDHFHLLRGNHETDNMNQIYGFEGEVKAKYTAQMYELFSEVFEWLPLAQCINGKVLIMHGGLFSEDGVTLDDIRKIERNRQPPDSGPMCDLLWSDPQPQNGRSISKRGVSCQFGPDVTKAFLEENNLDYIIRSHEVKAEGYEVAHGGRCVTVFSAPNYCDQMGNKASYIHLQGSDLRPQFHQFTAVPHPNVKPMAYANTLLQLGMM
Exocytosis inh: blocks lytic granule exocytosis; TALL-104 LAMP-1 surface exposure, flow cytometry; cells stimulated with thapsigargin and PMA; inhibition, % at 10 µM; 0.66% of 360,000 active; AID 651702;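 active = inhibition above about 55%, limit read from the data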
IDE cell inh: inhibits human insulin-degrading enzyme in HEK cells; P14735; AID 434962; inhibition, % at 5.59 µM; 0.41% of 320,000 active; FAbetaB cleavage, fluorescence polarization;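 active = percent inhibition above the average of all tested compounds plus 3 SD, set per screening campaign, cut at about 16% in these data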;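 note: IDE supplied by intact live HEK cells; FP after avidin binding of uncleaved biotin substrate so inhibition keeps polarization high; 0% = DMSO wells and 100% = 60 µM reference IDE inhibitor Ii1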
PP1 confirm: confirmation of human PP1 phosphatase inhibitors; 52% of 1,900 active; purified PP1alpha, OMFP substrate fluorescence; shares compounds with PP1 inh; inhibition, % at 6.7 µM;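 active = mean PP1 inhibition above a set limit taken from the earlier primary screen, cut at about 15% in these data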
PP5 counter: counter-screen for PP1 inhibitors: human PP5 phosphatase inhibition. 4% of 1,900 active. inhibition, % at 6.7 µM. AID 2360. purified PP5c, OMFP fluorescence. shares compounds with PP1 inh;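 active = mean PP5 inhibition over triplicate wells above about 9.5% taken from the earlier PP1 screen, limit read from the data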
* = called active by the depositor.

What do the screens show for `O=[N+]([O-])c1ccc(-c2nc3ccc([N+](=O)[O-])cc3[nH]2)cc1`?
SKKanGAS inh: 0; IDE cell activ: 1; PP1 inh: -2; PP5 inh: 2; Exocytosis inh: -1; IDE cell inh: -1

What do the screens show for `Cc1c(CCOC(=O)C23CC4(C)CC(C)(CC(C)(C4)C2)C3)sc[n+]1CC(=O)c1ccccc1`?
SKKanGAS inh: 30; IDE cell activ: 10; PP1 inh: 21*; PP5 inh: 4; Exocytosis inh: 48; IDE cell inh: -5; PP1 confirm: -1; PP5 counter: 5

Results for C#CCOCCOCCOCCNc1nc(N2CCN(C(=O)CCCCCCCCCCNC(=O)Cn3cc(C[C@@H](C)O)nn3)CC2)nc(N2CCN(C(=O)CCCCCCCCCCNC(=O)[C@H](CCCCN)n3cc(C[C@@H](C)CC)nn3)CC2)n1 ?
IDE cell activ: 30*; PP1 inh: 38*; PP5 inh: 5; Exocytosis inh: 10; IDE cell inh: -4; PP1 confirm: 31*; PP5 counter: 1

How did CCOC(=O)C1=C(c2ccccc2)N=c2s/c(=C\c3ccco3)c(=O)n2C1c1cccs1 (stereo not given) do in these assays?
SKKanGAS inh: 14; IDE cell activ: 2; PP1 inh: 21*; PP5 inh: 1; Exocytosis inh: 1; IDE cell inh: -2; PP1 confirm: 19*; PP5 counter: -2

What do the screens show for `CCOC(=O)C1CCCN(C(=O)CN2C(=O)/C(=C/c3ccc(OC)cc3)Oc3ccccc32)C1` (stereo not given)?
SKKanGAS inh: 14; IDE cell activ: -7; PP1 inh: 4; PP5 inh: 5; Exocytosis inh: -3; IDE cell inh: 9

How did COc1ccc(C2/C(=C(\O)c3ccc4c(c3)OCCO4)C(=O)C(=O)N2c2nc(C)c(C(C)=O)s2)cc1 (stereo not given) do in these assays?
SKKanGAS inh: 23; IDE cell activ: 0; PP1 inh: 19*; PP5 inh: 2; Exocytosis inh: -5; IDE cell inh: 8; PP1 confirm: 11; PP5 counter: -6

What do the screens show for `COc1ccccc1CNC(=O)C(NS(=O)(=O)c1ccc2c(c1)oc(=O)n2C)C(C)C` (stereo not given)?
SKKanGAS inh: -2; IDE cell activ: 1; PP1 inh: 27*; PP5 inh: 0; Exocytosis inh: 8; IDE cell inh: 1; PP1 confirm: -3; PP5 counter: -1

Results for Cc1nc(-c2ccccn2)nc(SCC(=O)c2ccc(F)cc2)c1Cl ?
SKKanGAS inh: 85*; IDE cell activ: 7; PP1 inh: 27*; PP5 inh: 3; Exocytosis inh: -4; IDE cell inh: 0; PP1 confirm: 41*; PP5 counter: -3

Results for Cc1cccc(CC2CC(=O)N(c3nc4ccccc4s3)C2=O)c1 (stereo not given) ?
SKKanGAS inh: -2; IDE cell activ: 2; PP1 inh: -4; PP5 inh: -1; Exocytosis inh: -3; IDE cell inh: 3

How did Cc1ccccc1C(=O)Nc1cccc(C(=O)N/N=C/c2cc(Cl)cc([N+](=O)[O-])c2O)c1 do in these assays?
SKKanGAS inh: 11; IDE cell activ: -4; PP1 inh: 19*; PP5 inh: 2; Exocytosis inh: 2; IDE cell inh: -4; PP1 confirm: 18*; PP5 counter: -4

Results for O=C(Cc1ccccc1)NC1(O)C(=O)c2ccccc2C1=O ?
SKKanGAS inh: 2; PP1 inh: -3; PP5 inh: 7; Exocytosis inh: 20; IDE cell inh: 3

What do the screens show for `CC(C)C[C@H](NC(=O)c1nc[nH]c1C(=O)N[C@@H](CC(C)C)C(=O)OCc1ccccc1)C(=O)OCc1ccccc1`?
SKKanGAS inh: 33; IDE cell activ: 2; PP1 inh: 10; PP5 inh: 4; Exocytosis inh: -1; IDE cell inh: 7

How did O=C(Cn1ncc2c([nH]c3ccccc32)c1=O)NCC1CCN(Cc2ccccc2F)CC1 do in these assays?
SKKanGAS inh: 0; IDE cell activ: 4; PP1 inh: 4; PP5 inh: 2; Exocytosis inh: 3; IDE cell inh: 2

Results for O=C1Nc2ccccc2N2CCCC12 (stereo not given) ?
SKKanGAS inh: 1; PP1 inh: 22*; PP5 inh: 0; IDE cell inh: 1; PP1 confirm: -5; PP5 counter: 49*

Results for Cc1cccc(S(=O)(=O)NC(=O)C2(C)CCN2C(=O)Cc2ccc(-c3ccccc3)cc2)c1 (stereo not given) ?
Exocytosis inh: -5
